# In all, about 320,000 compounds went through this assay and about 2,100 (0.66%) were called active. Roughly 53% stayed inconclusive and do not appear here. Calls follow the shape of the dose curve; as a rule, active = well fitted inhibition curve with a large enough effect in the signal ratio, with a control signal flat (not every such curve was filed as active); inconclusive = small, poorly fitted or top-dose-only effect, or effect the other way, or a change in a side signal; inactive = flat fitted curve, though single readings scatter; the % refers to the signal ratio. The entries come from a sample that favours actives as a whole.
# Assay: qHTS Assay for Lipid Storage Modulators in Drosophila S3 Cells;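 as to cell number change: cells counted by Cell Tracker Red CMTPX staining in the red channel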; as to lipid storage change, negative = inhibition: % is scaled to controls: 0 for no effect and ±100 for the full control effect
# Conditions: BODIPY lipid droplet fluorescence, 18-24 h, cells fed with added oleic acid; cell number change: measured here: cell count max response; series mostly up to 46.1 µM
# Method in brief: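 Drosophila S3 cells loaded with oleic acid (400 uM, as added) and compounds at several concentrations; lipid droplets imaged by 488-nm laser-scanning cytometry, 500–530 nm intensity and object ratio to cell channel. Percent activity normalized to 20 uM Triacsin C.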
# Potency is read from the fitted curve at half-maximal effect.
Compound,cell number change [%],"lipid storage change, negative = inhibition",Potency
CCCC(=O)CN1C(=O)C2(OCCO2)c2ccccc21,-15.8,,inactive
Cc1ccc(C(C)C)c(OCC(=O)Nn2c(C)nc3ccccc3c2=O)c1,,,inactive
O=C(COC(=O)Cn1cnc2ccccc21)NCCC1=CCCCC1,-15.3,,inactive
CC(C)OC(=O)/C(C#N)=C\c1cccnc1,5.73,,inactive
O=C(O)CN(c1ccccc1)C1SC(=O)NC1=O (stereo unspecified),-8.43,,7.31 µM (active)
CCN(CC)C(=O)CSc1nc(C)cc(C)n1,-1.44,,inactive
COc1ccc(C(=O)O)cc1S(=O)(=O)Nc1cccc(C(F)(F)F)c1,-15.9,,29.1 µM (active)
O=C(CN1C(=O)C(=O)N(C2CCCC2)C1=O)NCCc1ccc(Cl)cc1Cl,-0.378,,4.11 µM (active)
Cc1ccc2c(CC(=O)NCc3cccs3)coc2c1,20.1,,inactive
c1ccc(-c2csc3ncnc(NCC4COc5ccccc5O4)c23)cc1 (stereo unspecified),-33.8,,1.84 µM (active)
O=C1C2C(C(=O)N1Cc1cccnc1)C1C=CC2C12CC2 (stereo unspecified),-2.7,,inactive
CCC(C)c1ccccc1OCC(=O)NN1C(=O)c2ccccc2C1=O (stereo unspecified),-0.73,,inactive
O=C(COC(=O)C1CC2C=CC1C2)NCc1ccccc1Cl (stereo unspecified),9.83,,inactive
Cc1nn(CC(=O)NC(C)C)c(C)c1[N+](=O)[O-],17.1,,inactive
O=C(CCN1CCCCCC1)Nc1cccc(F)c1,-13.4,,25.9 µM (active)
CC1CC(C)CN(CCCNC(=O)C2CCCN(c3ncnc4c3nc3n4CCCCC3)C2)C1 (stereo unspecified),27,,inactive
COc1cccc(C2/C(=C(\O)c3ccc4c(c3)OCCO4)C(=O)C(=O)N2CCN(C)C)c1 (stereo unspecified),-19.5,,inactive
Oc1[nH]c2ccccc2c1N=Nc1ccc(C(F)(F)F)cn1,-7.88,,inactive
CC1CC1C(=O)N(C)CC(=O)Nc1cccc(F)c1 (stereo unspecified),-4.04,-4.95% [at 0.0737 µM] (inactive),
O=C(Nc1ccc(Oc2cccnc2)cc1)C1CCN(Cc2cccc(Cl)c2)CC1,27.9,,inactive
CNC(=O)c1ccc(NC(=O)CC23CC4CC(CC(C4)C2)C3)cc1,12.8,,inactive
CCOC(=O)[C@H]1[C@H]2COc3ccc(Cl)cc3[C@@H]2N2C(=O)c3ccccc3NC(=O)[C@@]12C,-17,,inactive
C=CCC(Nc1ccccc1)c1ccc(OC)c(OC)c1 (stereo unspecified),7.9,,inactive
CC(=O)NNC(=O)c1[nH]c2ccc(Cl)cc2c1-c1ccccc1,19.7,,inactive
Cc1cc(C)n2nc(C(=O)Nc3ccc(S(=O)(=O)N(C)C)cc3)nc2n1,-26.7,,inactive
COc1cc(F)c(C2=CC(=O)C[C@H](c3ccc4c(c3)OCO4)C2)cc1F,-8.29,,inactive
COc1ccc(C(=O)N2CCCC(CCC(=O)N3CCN(c4ccccn4)CC3)C2)cc1 (stereo unspecified),-15.8,,8.2 µM (active)

Compound,cell number change [%],"lipid storage change, negative = inhibition",Potency
C=CCn1c(CCNC(=O)c2cccs2)nnc1SCC(=O)c1cccc([N+](=O)[O-])c1,21.8,,inactive
CCOc1ccc(CCNC(=O)c2cccc(-n3cnnn3)c2)cc1OCC,-24.8,,0.0731 µM (active)
COc1cccc(NC(=O)CN(C)C(=O)c2ccccc2-c2nc3ccccc3s2)c1,-6.15,,inactive
CCOc1ncccc1C(=O)Nc1cccc(C(=O)Nc2cccc(S(=O)(=O)CCO)c2)c1,-9.36,,inactive
COc1ccc(Cl)cc1NC(=O)CN1CCN(Cc2ccccc2)CC1,1.46,,inactive
Cc1onc(-c2ccncc2)c1C(=O)O,-5.32,,20.6 µM (active)
O=C(NCc1nc2ccccc2[nH]1)c1c(F)c(F)c(F)c(F)c1F,-0.311,,inactive
Cc1cc(=O)n2nc(N3CCCC3C(=O)NCCCN3CC(C)CC(C)C3)sc2n1 (stereo unspecified),-13.9,,5.17 µM (active)
COc1ccc(Br)cc1CSC(=N)N,1.43,,inactive
O=C(C1=C(O)C(=O)N(CCCn2ccnc2)C1c1ccccc1)c1ccco1 (stereo unspecified),-0.647,,inactive
COc1cc(C(=O)Nc2ccc3c(c2)C(=O)N(CCC(=O)O)C3=O)cc(OC)c1OC,1.68,,inactive
COc1ccc(-n2c(=O)c(CCC(=O)N(C)Cc3ccccc3C)nc3ccccc32)cc1,24.8,,inactive
COc1ccccc1CN1CCN(Cc2nc(Cc3ccccc3)no2)CC1,-11.2,,inactive
CCn1c(SCC(=O)Nc2nccs2)nnc1-c1ccc(C)cc1,-13.5,,inactive
Cc1cc(O)c(C(C)C)cc1NC1=NS(=O)(=O)c2ccccc21,-1.35,,inactive
Cc1cc(C)cc(-n2c(C)cc(/C=N/NC(=O)c3ccncc3)c2C)c1,-4.41,,inactive
CC(C)Cn1c(CN(C)Cc2ccccc2)nc2c1c(=O)n(C)c(=O)n2C,,,inactive
CCOc1ccc(NC(=O)Nc2cc(OCC(F)(F)F)cc(OCC(F)(F)F)c2)cc1,-25.7,,5.8 µM (active)
Cn1c(N2CCN(C(=O)Nc3ccc(F)cc3)CC2)nc2ccccc21,17.1,,inactive
Cn1nc(-c2ccc(C(=O)NCCO)cc2)c2ccccc2c1=O,-4.78,,inactive
COc1ccc(C(=O)N2CCCCC2)cc1S(=O)(=O)Nc1cccc(C(=O)O)c1,0.28,,inactive
COc1ccc(N2CCN(c3nc(Cl)nc(N4CCOCC4)n3)CC2)cc1,-11.2,,inactive
CCCN1CN(Cc2ccccc2)CC2=C1CC(C)(C)CC2=O,-2.17,,inactive
CCOc1ccccc1/C=N/NC(=O)c1nnn(-c2nonc2N)c1CN1CCCC1,16,,20.6 µM (active)
COc1ccccc1CNc1cncnc1,7.04,,inactive
COc1nc(OC)nc(N2CCC(C(=O)Nc3cccc4c3CCCC4)CC2)n1,-6.45,,inactive
CC(=O)Nc1ccc(S(=O)(=O)NCCc2ccccc2)cc1,-18.3,,inactive

# Source: PubChem BioAssay AID2685 (National Center for Advancing Translational Sciences (NCATS), 2010)
